Screening data deposited in PubChem by University of Kansas High Throughput Screening Laboratory.
mHTT-CaM PPI inh = mHTT-calmodulin interaction abrogation | hit rate 3.6% among 190,000 | AlphaScreen His-mHTT/GST-CaM binding, luminescence | P42858 | inhibition, % at 15 µM;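 further: 0% = both proteins with DMSO and 100% = one protein alone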
Target sequence (P42858 whole entry, looked up, stated change not applied): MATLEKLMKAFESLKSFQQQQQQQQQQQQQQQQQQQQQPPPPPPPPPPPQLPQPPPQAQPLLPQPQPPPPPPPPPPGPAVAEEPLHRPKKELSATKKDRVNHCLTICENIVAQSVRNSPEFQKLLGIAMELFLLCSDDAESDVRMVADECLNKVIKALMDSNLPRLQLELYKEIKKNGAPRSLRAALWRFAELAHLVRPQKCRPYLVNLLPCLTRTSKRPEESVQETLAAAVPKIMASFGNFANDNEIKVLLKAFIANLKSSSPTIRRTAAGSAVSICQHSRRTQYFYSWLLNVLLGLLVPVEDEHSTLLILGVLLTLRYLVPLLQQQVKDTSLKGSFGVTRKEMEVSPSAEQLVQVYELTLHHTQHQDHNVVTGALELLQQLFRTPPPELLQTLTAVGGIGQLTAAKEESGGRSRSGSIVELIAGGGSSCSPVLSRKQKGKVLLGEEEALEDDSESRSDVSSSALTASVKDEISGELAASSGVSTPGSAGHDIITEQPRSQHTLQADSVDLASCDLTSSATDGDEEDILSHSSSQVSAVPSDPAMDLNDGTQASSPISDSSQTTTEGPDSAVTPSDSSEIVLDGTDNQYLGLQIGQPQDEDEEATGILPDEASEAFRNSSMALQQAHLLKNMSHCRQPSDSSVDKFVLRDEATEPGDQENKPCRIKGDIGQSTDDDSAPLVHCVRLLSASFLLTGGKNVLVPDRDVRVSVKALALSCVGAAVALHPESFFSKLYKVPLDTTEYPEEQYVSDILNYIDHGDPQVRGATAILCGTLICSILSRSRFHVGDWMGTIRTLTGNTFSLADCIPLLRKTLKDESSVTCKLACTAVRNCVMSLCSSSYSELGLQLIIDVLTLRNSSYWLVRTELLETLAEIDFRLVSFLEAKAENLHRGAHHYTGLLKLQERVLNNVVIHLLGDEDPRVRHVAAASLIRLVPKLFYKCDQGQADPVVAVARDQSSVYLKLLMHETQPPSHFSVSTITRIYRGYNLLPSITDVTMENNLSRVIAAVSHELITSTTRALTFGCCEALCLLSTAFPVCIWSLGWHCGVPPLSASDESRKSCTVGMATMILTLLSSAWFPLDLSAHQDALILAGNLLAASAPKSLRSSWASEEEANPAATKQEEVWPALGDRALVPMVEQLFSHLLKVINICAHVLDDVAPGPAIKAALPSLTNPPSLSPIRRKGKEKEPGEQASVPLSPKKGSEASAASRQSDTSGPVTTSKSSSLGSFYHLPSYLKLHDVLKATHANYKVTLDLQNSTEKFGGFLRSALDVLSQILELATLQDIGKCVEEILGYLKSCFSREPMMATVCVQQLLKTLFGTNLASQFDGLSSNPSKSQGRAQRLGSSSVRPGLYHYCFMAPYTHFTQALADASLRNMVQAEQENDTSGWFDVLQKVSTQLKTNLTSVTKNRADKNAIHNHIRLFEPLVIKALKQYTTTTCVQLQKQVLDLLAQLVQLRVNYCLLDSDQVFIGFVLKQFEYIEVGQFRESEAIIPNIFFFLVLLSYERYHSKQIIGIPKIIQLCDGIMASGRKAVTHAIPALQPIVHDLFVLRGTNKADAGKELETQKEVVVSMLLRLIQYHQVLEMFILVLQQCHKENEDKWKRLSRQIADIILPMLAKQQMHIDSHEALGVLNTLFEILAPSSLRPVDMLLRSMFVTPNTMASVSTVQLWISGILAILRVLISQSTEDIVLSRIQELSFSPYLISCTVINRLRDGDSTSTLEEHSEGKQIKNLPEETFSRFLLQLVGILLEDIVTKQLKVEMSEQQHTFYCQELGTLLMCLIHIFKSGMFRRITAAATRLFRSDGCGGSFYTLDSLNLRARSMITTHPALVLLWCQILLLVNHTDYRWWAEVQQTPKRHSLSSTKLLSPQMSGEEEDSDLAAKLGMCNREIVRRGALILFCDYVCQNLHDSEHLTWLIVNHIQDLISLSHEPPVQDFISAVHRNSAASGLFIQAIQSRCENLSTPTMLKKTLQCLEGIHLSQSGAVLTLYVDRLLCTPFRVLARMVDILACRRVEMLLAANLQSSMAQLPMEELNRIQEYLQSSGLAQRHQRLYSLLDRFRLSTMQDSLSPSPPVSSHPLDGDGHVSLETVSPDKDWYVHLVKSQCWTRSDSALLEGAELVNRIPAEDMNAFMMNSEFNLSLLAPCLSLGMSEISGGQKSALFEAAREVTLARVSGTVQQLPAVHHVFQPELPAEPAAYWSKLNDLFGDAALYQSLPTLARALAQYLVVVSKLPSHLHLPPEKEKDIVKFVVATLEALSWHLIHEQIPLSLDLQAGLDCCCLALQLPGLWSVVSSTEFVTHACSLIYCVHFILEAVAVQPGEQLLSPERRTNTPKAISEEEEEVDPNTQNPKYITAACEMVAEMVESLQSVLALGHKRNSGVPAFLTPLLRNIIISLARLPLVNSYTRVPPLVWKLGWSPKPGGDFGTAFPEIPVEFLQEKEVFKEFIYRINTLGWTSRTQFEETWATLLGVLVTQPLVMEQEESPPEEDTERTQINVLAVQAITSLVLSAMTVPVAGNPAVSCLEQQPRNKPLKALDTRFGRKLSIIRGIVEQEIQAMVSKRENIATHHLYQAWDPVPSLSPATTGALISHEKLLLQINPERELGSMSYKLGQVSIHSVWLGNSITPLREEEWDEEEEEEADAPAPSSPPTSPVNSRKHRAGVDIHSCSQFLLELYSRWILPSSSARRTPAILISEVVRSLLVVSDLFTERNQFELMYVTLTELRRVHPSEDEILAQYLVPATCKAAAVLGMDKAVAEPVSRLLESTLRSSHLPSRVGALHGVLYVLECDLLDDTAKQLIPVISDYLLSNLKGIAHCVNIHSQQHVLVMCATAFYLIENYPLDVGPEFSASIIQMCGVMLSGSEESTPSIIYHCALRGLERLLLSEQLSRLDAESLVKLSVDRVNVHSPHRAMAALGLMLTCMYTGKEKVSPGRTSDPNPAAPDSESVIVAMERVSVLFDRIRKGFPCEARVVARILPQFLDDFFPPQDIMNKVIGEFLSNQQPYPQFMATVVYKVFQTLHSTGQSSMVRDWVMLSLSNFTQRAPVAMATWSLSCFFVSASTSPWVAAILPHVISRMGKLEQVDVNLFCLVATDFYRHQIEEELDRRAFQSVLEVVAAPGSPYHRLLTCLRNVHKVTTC
Pf apPOL block = Pf-apPOL DNA polymerase inhibition | Recombinant Pf-apPOL, molecular beacon fluorescence, 1.5 h | hit rate 0.25% among 210,000 | AID 1794808 | inhibition, % at 10 µM
Numbers without * were called inactive; . = no result shown; ! = not active in a repeat. Most compounds without a hit are left out; they make up all but 3.6% or so of the library. No stated cut-off is given here; in the data, active means inhibition above about 50%; inactive means the rest.

SMILES	mHTT-CaM PPI inh	Pf apPOL block
O=C(O)c1cnn2c1NC(c1ccccc1)CC2C(F)(F)F (stereo not drawn)	2	0
Cc1ccc(C)c(N2CCN(c3ncnc4c3nc3n4CCCC3)CC2)c1	19	-3
CC[C@H]1C(c2cccc(Cl)c2)=NN(c2ccccc2)[C@@H]1CO	75*	0
O=C(NN1CCOCC1)c1cccc(Br)c1	3	-8
CC(=O)c1ccc2c3c([nH]c2c1)CCCC3	0	-6
C=CCNC(=O)c1cc2c(n(-c3ccc(Cl)c(Cl)c3)c1=O)CC(C)(C)CC2=O	2	3
CCC(C)NC(=O)c1ccc2c(c1)Sc1ncccc1C(=O)N2C(C)C (stereo not drawn)	-2	-4
Cc1ccnc(Nc2nc(-c3cccnc3)cs2)c1	7	72*!
Brc1cccc(CN2CCC(N3CCCCC3)CC2)c1	10	3
O=C(Nc1ccc(-c2nc3ccccc3s2)cc1)c1ccccc1F	5	2
COc1cccc(NC(=O)c2cccc(N3CCNC(c4ccccc4)C3)n2)c1 (stereo not drawn)	16	-6
O=C1C2CCCCC2C(=O)N1c1cc(Cl)ccc1Cl (stereo not drawn)	16	0
Cc1ccccc1-c1nc(-c2ccc([N+](=O)[O-])cc2)no1	0	18
CC(=O)Nc1ccc(-c2cn3nc(-c4ccccc4)sc3n2)cc1	58*	0
Cc1ccc(-n2ncc3c(N4CCOCC4)ncnc32)c(C)c1	56*	-3
O=C(c1cc2ccccc2[nH]1)N1CCN(Cc2csc(-c3ccccc3)n2)CC1	66*	-10
CC(C)(C)n1nc2c(c1NC(=O)c1c(F)cccc1Cl)CSC2	26	0
Cc1cc(C)c(S(=O)(=O)N2CCN(S(=O)(=O)c3ccccc3)C2c2ccccc2)c(C)c1 (stereo not drawn)	-4	-2
O=C(c1ccccn1)N1CC(c2nc(-c3cccc(Cl)c3)no2)C1	-7	-8
O=S(=O)(CCCOc1ccc2c(c1)OCO2)N1CCN(c2ncccn2)CC1	0	0
CCCCNC(=O)c1ccc2c(c1)nc1n2CCC(C)C1 (stereo not drawn)	-4	1
O=C(O)/C(=C\c1ccco1)NC(=O)c1ccc(Cl)cc1Cl	-1	-13
O=C(CN1CC(c2nc(Cc3ccccc3)no2)C1)c1ccc(Cl)cc1	57*	20
CCCCN(CC)C(=O)CNC(=O)c1nn(-c2ccc(OC)c(OC)c2)c(=O)c2ccccc12	31	-3
COc1ccc(Nc2cc(C)c3cc(C)ccc3n2)cc1	56*	-1
SMILES	mHTT-CaM PPI inh	Pf apPOL block
Cc1ccccc1C1CCC2(CC1)CCN(CC[C@@H](O)c1ccccc1)C2=O (stereo partly drawn)	53*	-9
O=C(NC1CCCCC1)c1ccc2c3c(onc13)-c1ccccc1C2=O	42	2
COc1ccc2cc(C(=O)NC3CC(O)C(CO)C3)[nH]c2c1 (stereo not drawn)	-3	-11
CC(=O)Nc1ccc(N2C(=O)/C(=C/c3ccc(Cl)cc3)C=C2c2ccccc2)cc1	31	-1
CCn1c2ccccc2c2nnc(SCC(=O)N(c3ccccc3)c3ccccc3)nc21	2	0
Cc1ccc(C)c(CN2C(=O)NC3(CCN(C(=O)Cc4ccccc4Cl)CC3)C2=O)c1	7	0
O=C(Nc1sc2c(c1C(=O)Nc1ccc(Br)cc1)CCCCC2)c1cccnc1	3	6
N#CC1=C(N)n2c(s/c(=C\c3ccsc3)c2=O)=C(C#N)C1c1ccsc1 (stereo not drawn)	70*	-17
COCCNC(=O)c1ccn2c(-c3ccccc3Br)nnc2c1	2	0
COc1ccc(Cl)cc1NC(=O)N1CCN(c2ccc(-c3ccco3)nn2)CC1	64*	15
Cn1nc(C(=O)NCc2ccc(Cl)cc2)c2c1CCN(C(=O)C1CCCC1)C2	92*	-10
CC(=O)Oc1ccc2c(=O)c(Oc3ccccc3)coc2c1	20	-7
O=C(NCC#CCN1CCc2ccccc2C1)c1cc2ccccc2[nH]1	28	-6
COc1ccc(C(NC(C)=O)c2cc([N+](=O)[O-])c3cccnc3c2O)cc1 (stereo not drawn)	100*	-7
Oc1ccccc1C1=NNC(c2ccc(Br)cc2)C1 (stereo not drawn)	57*	-3
Clc1cccc(-c2cc3ccccn3c2)c1	63*	5
O=C(Nc1ccc2c(c1)CCCN2C(=O)c1ccco1)c1ccc([N+](=O)[O-])cc1Cl	10	-6
CCCC(=O)N1CCN(c2nc(C(C)C)c3c(c2C#N)CC(C)(C)OC3)CC1	0	89*
O=C(O)c1cc(N2C(=O)/C(=C/c3ccc([N+](=O)[O-])cc3)C=C2c2ccccc2)ccc1O	88*	-4
CC(C)NC(=O)Cn1c(Cc2ccccc2Cl)nc2ccccc21	10	-2
Cc1ccccc1CNC(=O)c1ccc(-c2cncnc2)nc1	1	4
Cc1nc2c(C(=O)NCc3ccccc3)c[nH]n2c(=O)c1Cc1ccccc1Cl	40	-2
Cc1cc(NC(=O)c2ccc(Cl)c(Cl)c2)ccc1NC(=O)c1ccccc1	1	-2
O=C1CCCC(=O)N1c1ccc(N2CCCC(CO)C2)c([N+](=O)[O-])c1 (stereo not drawn)	2	-10
COc1ccc(C2CC(=O)Oc3cc(OC)c(OC)c(OC)c32)cc1 (stereo not drawn)	2	-1
SMILES	mHTT-CaM PPI inh	Pf apPOL block
Cc1cc(C)n(-c2nc(N3CCOCC3)nc(C)c2[N+](=O)[O-])n1	-1	69*!
Cc1nnc2cc(N3CCN(Cc4ccc(C(F)(F)F)cc4)CC3)cnn12	67*	4
CC(=O)N1CCN(c2ccc(NC(=O)COc3ccc(Cl)cc3Cl)cc2)CC1	50*	-16
COc1ccc(OC)c(NS(=O)(=O)c2ccc(-c3ccccc3)cc2)c1	40	-9
CCOc1ccc(NC(=O)NCc2nnnn2C2CCCCC2)cc1	-28	-8
Cc1ccc(C)c(N2CCN(C(=O)c3ccc(-c4cccnc4)nc3)CC2)c1	64*	2
Oc1oc(-c2ccc(Cl)cc2)nc1C=Nc1ccc(Br)cn1	-3	-4
COc1ccc(OCC2c3cc(OC)c(OC)cc3CCN2C(=O)c2ccc(C)cc2)cc1 (stereo not drawn)	77*	2
O=C(NCc1ccncc1)C(=O)Nc1cccc(Br)c1	1	-7
O=C(O)CSc1nnc2n1-c1ccc(Cl)cc1NN2	.	76*
CCOc1ncccc1C(=O)Nc1ccc(Cl)cc1	-12	-4
Cn1c(=O)c(C(=O)NCc2ccc(Cl)cc2)nc2cccnc21	5	-1
COc1ccc(C2=N/C(=C/c3cc(OC)c(OC)c(OC)c3)C(=O)O2)cc1	1	-2
O=C1OC(c2ccc(Br)o2)=N/C1=C\c1cc(Br)cs1	1	0
COc1cc(/C=C2\C(=O)Nc3ccc(Br)cc32)c(Cl)cc1O	44	-18
CCCCOCC(O)CN1CCCC1 (stereo not drawn)	-6	.
Cc1ccc(C(=O)N2CCC(CCNS(=O)(=O)c3ccccc3C)CC2)cc1	49	-1
COCCCNC(=S)NN=Cc1cccn1-c1ccc(C(F)(F)F)cc1	.	7
O=C1NCCN(Cc2ccccc2)C1=O	-1	-6
CCn1c(N2CCC(C(=O)N3CCN(c4ccccn4)CC3)CC2)cc(=O)n(C)c1=O	53*	-1
CN1/C(=C/C=C/c2ccc3ccccc3[n+]2C)C=Cc2ccccc21	100*	-3
